Most compounds without a hit are left out; they make up all but 1.5% or so of the library.
15-hLO inh = qHTS Assay for Inhibitors of 15-hLO (15-human lipoxygenase) | AID 887, 2007 | Potency, µM (series often up to 57.1 µM), without a hit: at the highest dose activity change, negative = inhibition, hits mostly inhibitors | purified 15hLO-1, xylenol orange hydroperoxide absorbance | 74,000 tested, 1.4% active; also: potency is read from the fitted curve at half-maximal effect; % is scaled to controls: 0 for no effect and ±100 for the full control effect; nearly all actives have a fitted effect of over 55% in size
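Compounds were preincubated 15 min at room temperature with 40 nM purified human enzyme (25 mM Hepes pH 7.5, 0.01% Triton X-100); 50 uM arachidonic acid reacted 6 min. Fe-xylenol orange detection, 30 min, absorbance ratio 573/405 nm.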
USP2a inh = qHTS Assay for Inhibitors of Ubiquitin-specific Protease USP2a; AID 927, 2007; Potency, µM (doses to about 38.3 µM), for inactives: at the top dose activity change, negative = inhibition, usual class: inhibitors; Ubiquitin carboxyl-terminal hydrolase 2 (Homo sapiens), O75604; 60,000 tested, 0.1% active; USP2a enzymatic assay, qHTS inhibition; also: potency is read from the fitted curve at half-maximal effect; nearly all actives have a fitted effect of over 60% in size
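Coupled readout: USP2-cleaved Ub-PLA2 (20nM final) turns over NBD C6-HPC (20uM final), Ex 460nm/Em 535nm after 2.5 h, time-zero read flagging artifacts. Enzyme (20nM final, pH 8.0 Tris) given 30 min RT with compound first; NEM defines full inhibition.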
BRCT PPI red = qHTS Assay for Inhibitors of BRCT-Phosphoprotein Interaction (Red Fluorophore) | BRCT-phosphopeptide binding, red fluorescence polarization | Potency, µM (top dose mostly 76.9 µM), without a hit: top-dose activity change, negative = inhibition, usual class: inhibitors | AID 892, 2007 | 75,000 tested, 0.03% active; also: % is scaled to controls: 0 for no effect and ±100 for the full control effect
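Rhodamine-labelled pBACH1 10-mer (100 nM) bound to BRCT domain (100 nM) at pH 7.3; compounds incubated 12 min room temperature, polarization read. Free peptide defines full inhibition; unlabelled decapeptide titrated as control.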
Caspase-7 inhib = qHTS Assay for Allosteric/Competitive Inhibitors of Caspase-7 | P55210 | Potency, µM (doses to about 57.5 µM), without a hit: at the highest dose activity change, negative = inhibition, actives largely listed as inhibitors | recombinant caspase-7, Ac-DEVD-AFC fluorescence rate | 75,000 tested, 0.02% active; active = well fitted inhibition curve with a large enough effect in the main read-out, with a control signal flat, not every such curve was filed as active; inconclusive = small, poorly fitted or top-dose-only effect, or a change in a side signal; also: potency is read from the fitted curve at half-maximal effect; % of control where 0% means no effect
Target sequence (P55210 24-198 limits assumed): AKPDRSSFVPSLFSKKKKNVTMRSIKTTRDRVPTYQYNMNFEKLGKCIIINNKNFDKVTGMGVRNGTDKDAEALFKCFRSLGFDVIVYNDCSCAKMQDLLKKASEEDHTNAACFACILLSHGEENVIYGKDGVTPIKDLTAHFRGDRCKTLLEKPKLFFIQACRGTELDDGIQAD
Target sequence (P55210 207-303 limits assumed): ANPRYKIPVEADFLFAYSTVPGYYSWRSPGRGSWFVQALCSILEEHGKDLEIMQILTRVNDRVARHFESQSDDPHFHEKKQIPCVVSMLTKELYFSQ
Casp1 inh = qHTS Assay for Allosteric/Competitive Inhibitors of Caspase-1; Potency, µM (highest dose often 57.5 µM), for the others: at the highest dose activity change, negative = inhibition, actives largely listed as inhibitors; P29466; 75,000 tested, 0.03% active; AID 900, 2007; Caspase-1 enzyme, Ac-WEHD-AFC fluorogenic rate;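 also: potency is read from the fitted curve at half-maximal effect; plate controls were vehicle for no effect and no substrate for full effect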
Target sequence (P29466 120-297 limits assumed): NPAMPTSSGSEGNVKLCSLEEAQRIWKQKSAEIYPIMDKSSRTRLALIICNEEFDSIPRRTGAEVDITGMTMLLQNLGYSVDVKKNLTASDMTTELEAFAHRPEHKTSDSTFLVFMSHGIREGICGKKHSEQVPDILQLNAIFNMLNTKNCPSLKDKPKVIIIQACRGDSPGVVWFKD
Target sequence (P29466 317-404 limits assumed): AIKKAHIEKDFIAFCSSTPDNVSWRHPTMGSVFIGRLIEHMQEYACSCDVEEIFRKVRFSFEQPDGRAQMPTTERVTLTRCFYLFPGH
BRCT PPI green = qHTS Assay for Inhibitors of BRCT-Phosphoprotein Interaction (Green Fluorophore). Breast cancer type 1 susceptibility protein (Homo sapiens), P38398. BRCA1 BRCT-phosphopeptide binding, green fluorescence polarization. 75,000 tested, 0.05% active. Potency, µM (titrated, usually from 76.9 µM), without a hit: top-dose activity change, negative = inhibition, hits mostly inhibitors;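 also: potency is read from the fitted curve at half-maximal effect; plate controls were peptide without protein for full effect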
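Fluorescence polarization: His-tagged BRCT (~35 kDa BRCA1 C-terminus, 250 nM) bound to 100 nM fluorescein-labeled phosphorylated 10-aa BACH1 peptide, pH 7.3 phosphate buffer with DTT and Tween 20. Compounds incubated 12 min at room temperature; inhibition read as lowered polarization.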
Active calls of the source: *; ? = inconclusive; nt = not tested or not shown; [ ] = dose if it differs, or a comment. Unless noted, calls follow the shape of the dose curve; as a rule, active = well fitted curve in the direction sought with a large enough effect; inconclusive = small, poorly fitted or top-dose-only effect, or another doubt; inactive = no such curve, though single readings can be large; an effect the other way counts as inactive or inconclusive.

SMILES	15-hLO inh	USP2a inh	BRCT PPI red	Caspase-7 inhib	Casp1 inh	BRCT PPI green
Cc1ccccc1-c1ccc2ncnc(NCc3cccs3)c2c1	32.3%	-21.3%	-2.7%	15.8µM*	?	-0.9%
O=c1[nH]c2ccc(Br)cc2c(-c2ccccc2)c1N1CCOCC1	-2.8%	nt	-0.7%	?	?	-1.2%
OCc1ccccc1	-5.1%	nt	-0.9%	0.5%	-2.2%	-0.5%
COc1ccc(/C=C/C(=O)c2cccs2)cc1OC	-21.2%[25.6 µM]	nt	1.4%	2.1%	2.6%	-5.4%
O=S(=O)(NCCNC/C=C\c1ccc(Br)cc1)c1cccc2cnccc12	-16.4%	21.4%	-2.4%	0.6%	-0.4%	-1.3%
COc1ccc(-c2ccc3c(n2)CCCN3C[C@H](O)CN2CCCc3nc(-c4ccc(Br)cc4)ccc32)cc1	-7.5%[11.4 µM]	nt	2.3%[15.4 µM]	-1.1%[11.5 µM]	-4.1%[11.5 µM]	0.4%[15.4 µM]
O=C(NCc1ccccc1)c1ccc(Cc2nc3ccccc3[nH]2)cc1	-7.7%	nt	2.4%	-3.0%	-1.9%	-1.5%
c1ccc(-c2nnc3sc(-c4csc5c4CCCC5)nn23)cc1	15.8µM*	9.4%	-2.1%	-5.2%	-3.4%	0.1%
C=CCSc1nc2c(N)ncnc2n1[C@@H]1O[C@H](CO)[C@@H](O)[C@@H]1O	4.9%[11.4 µM]	nt	0.0%[15.4 µM]	-1.0%[11.5 µM]	-3.2%[11.5 µM]	0.0%[15.4 µM]
CC(=O)[C@@]1(O)Cc2c(O)c3c(c(O)c2[C@H](O[C@H]2C[C@H](N)[C@H](O)[C@H](C)O2)C1)C(=O)c1ccccc1C3=O	?	23.6%	12.6µM*	-11.4%	-5.2%	-24.9%
Cc1ccc2cc(CN(CCN3CCOCC3)Cc3nnnn3Cc3ccco3)c(=O)[nH]c2c1C	-10.7%	12.2%	-0.6%	-12.9%	-14.8%	5.2%
COc1ccc(/C=N/NC(=O)c2cc(-c3ccc(Cl)cc3)n[nH]2)cc1OC	-3.9%	nt	0.4%	-6.6%	-6.5%	-2.4%
CCOC(=O)N1CCN(C(=O)Nc2ccc3nc(C)c(C)nc3c2)CC1	-4.6%	6.2%	-2.4%	-21.8%	?	0.5%
N#C/C(=C\c1ccc(O)c(O)c1)S(=O)(=O)c1ccccc1	3.98µM*	-11.7%	0.9%	-10.2%	-2.8%	4.7%
Cc1ccc(-n2nnnc2SCC(N)=O)c(C)c1	2.5%	-3.2%	-0.6%	1.2%	0.8%	0.0%
O=C(O)c1cc2c(cc1S(=O)(=O)O)[C@H]1[C@@H]([C@H]3[C@H]2[C@@]2(Cl)C(Cl)=C(Cl)[C@]3(Cl)C2(Cl)Cl)[C@]2(Cl)C(Cl)=C(Cl)[C@@]1(Cl)C2(Cl)Cl	5.01µM*	nt	-6.0%[15.4 µM]	-2.6%[11.5 µM]	2.3%[11.5 µM]	-5.0%[15.4 µM]
COc1ccccc1N1CCN(C[C@@H](O)COc2cccc3ccccc23)CC1	?	80.1%[17.1 µM]	-1.0%	-3.6%	-0.9%	0.5%
O=C1C2=C(Nc3cc([N+](=O)[O-])ccc3N2)O[C@@H]1c1ccc([C@H]2OC3=C(Nc4ccc([N+](=O)[O-])cc4N3)C2=O)cc1	?	nt	0.0%[15.4 µM]	-15.6%[11.5 µM]	0.9%[11.5 µM]	0.6%[15.4 µM]
C[C@@H](c1ccccc1)N1C(=O)[C@H]2[C@@H]3[C@H](O)[C@H](O)CC(=O)[C@H]3CC[C@H]2C1=O	6.5%[11.4 µM]	nt	-0.1%[15.4 µM]	0.0%[11.5 µM]	-12.4%[11.5 µM]	0.8%[15.4 µM]
CCOC(=O)OCC1OC(c2ccccc2)C=CC1Oc1ccc(F)cc1C (configuration not stated)	-9.5%[11.4 µM]	nt	-1.3%[15.4 µM]	0.1%[11.5 µM]	4.7%[11.5 µM]	-0.5%[15.4 µM]
c1coc(C2Nc3cccc4cccc(c34)N2)c1	1.58µM*	?	?	-23.1%	-12.5%	?
N#C/C(=C\c1c[nH]c2ccccc12)C(=O)c1ccc(O)c(O)c1	0.251µM*	?	-10.7%	-0.9%	2.4%	-5.5%
CC1Cc2ccccc2N1C(=O)c1cnsn1 (configuration not stated)	3.98µM*	-7.0%	-2.0%	0.9%	2.3%	-1.4%
COc1ccc(F)cc1S(=O)(=O)Nc1ccccc1C(=O)O	0.7%	nt	-0.4%	0.9%	-1.4%	-1.7%
CC(=O)OCC(=O)[C@]12OC(C)(C)O[C@@H]1C[C@H]1[C@H]3CC=C4C[C@@H](O)CC[C@]4(C)[C@H]3CC[C@]12C	1.5%[11.4 µM]	nt	0.3%[15.4 µM]	-4.1%[11.5 µM]	-2.0%[11.5 µM]	-2.8%[15.4 µM]
SMILES	15-hLO inh	USP2a inh	BRCT PPI red	Caspase-7 inhib	Casp1 inh	BRCT PPI green
COc1ccc(/C=C/C(=O)c2ccc(O)cc2O)cc1	20µM*	6.3%	-4.8%	-1.4%	1.9%	-8.9%
COc1ccc(/C=C/C(=O)c2cc(O)ccc2O)cc1	20µM*	0.9%	-2.1%	-2.4%	-0.1%	-1.1%[3.08 µM]
Cc1ccc(-n2nnnc2SCC(=O)NCCC2=CCCCC2)c(C)c1	31.6µM*	5.3%	-0.3%	-1.8%	-1.9%	-0.6%
COc1ccccc1N1CCN(C[C@@H](C(=O)NC(C)(C)C)c2ccccc2)CC1	15.8µM*	nt	-3.9%	-1.8%	2.2%	-4.8%
N#C/C(=C\c1ccc(O)c(O)c1)C(=O)OCCc1cccs1	?	nt	-0.9%	-12.9%	-2.9%	7.6%
Cc1ccc(C)c2[nH]c(=O)c(CN(Cc3ccc4c(c3)OCO4)Cc3nnnn3Cc3ccco3)cc12	25.1µM*	nt	-7.1%	-23.8%	?	2.1%
CCCOCC(C)OCC(C)O (configuration not stated)	6.2%	nt	0.6%	-0.9%	3.4%	-1.1%
